Test results taken from PubChem BioAssay AID1159580 (chemical genetic matrix, 2015).
Out of some 5,500 compounds screened, about 2,000 (36%) were called active. Another 18% or so got no clear call; they are omitted. No stated cut-off is given here; in the data, active means normalized growth mostly below about 0.91 (no sharp cut-off); inconclusive means no clear call, values can overlap the other calls; inactive means mostly above about 0.92. This is one part of the list.

Assay: chemical genetic growth profiling, strain panel (AID 1159580);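 further: tested at 20 µM; growth read once vehicle control cultures reached saturation at 30 °C; 1 = growth at the plate median or of vehicle wells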
Conditions: growth OD

Measured: normalized growth

Nc1ccc(S(=O)(=O)NC(=O)c2ccccc2)cc1
inactive: S. cerevisiae deletion strains, locus YJR066W, strain TOR1, stronger effect = lower value 0.932 | S. cerevisiae deletion strains, locus YJR075W, strain HOC1, stronger effect = lower value 1.02 | S. cerevisiae deletion strains, locus YKL009W, strain mrt4, stronger effect = lower value 1.02 | S. cerevisiae deletion strains, locus YKL068W, stronger effect = lower value 1.01 | S. cerevisiae deletion strains, locus YKL085W, strain MDH1 (second series), stronger effect = lower value 1 | S. cerevisiae deletion strains, locus YKL085W, strain MDH1, stronger effect = lower value 1 | S. cerevisiae deletion strains, locus YKL160W, strain elf1, stronger effect = lower value 1.01 | S. cerevisiae deletion strains, locus YKL190W, strain CNB1, stronger effect = lower value 1.01 | S. cerevisiae deletion strains, locus YKR001C, strain vps1, stronger effect = lower value 1.03 | S. cerevisiae deletion strains, locus YKR026C, strain gcn3, stronger effect = lower value 0.969 | S. cerevisiae deletion strains, locus YKR091W, strain srl3, stronger effect = lower value 0.978 | S. cerevisiae deletion strains, locus YLL001W, strain dnm1, stronger effect = lower value 0.995 | S. cerevisiae deletion strains, locus YLL026W, stronger effect = lower value 1 | S. cerevisiae deletion strains, locus YLL041C, strain sdh2, stronger effect = lower value 0.992 | S. cerevisiae deletion strains, locus YLR027C, strain aat2, stronger effect = lower value 0.996 | S. cerevisiae deletion strains, locus YLR039C, strain RIC1, stronger effect = lower value 0.834 | S. cerevisiae deletion strains, locus YLR058C, strain SHM2, stronger effect = lower value 1.01 | S. cerevisiae deletion strains, locus YLR102C, strain apc9, stronger effect = lower value 1.01 | S. cerevisiae deletion strains, locus YLR113W, strain HOG1, stronger effect = lower value 0.968 | S. cerevisiae deletion strains, locus YLR221C, strain rsa3, stronger effect = lower value 0.976 | S. cerevisiae deletion strains, locus YLR258W, strain gsy2, stronger effect = lower value 0.987 | S. cerevisiae deletion strains, locus YLR262C, strain YPT6 (second series), stronger effect = lower value 0.979 | S. cerevisiae deletion strains, locus YLR262C, strain YPT6, stronger effect = lower value 1.01 | S. cerevisiae deletion strains, locus YLR268W, strain sec22, stronger effect = lower value 1.04 | S. cerevisiae deletion strains, locus YLR320W, strain mms22, stronger effect = lower value 0.985 | S. cerevisiae deletion strains, locus YLR330W, strain CHS5, stronger effect = lower value 1.01 | S. cerevisiae deletion strains, locus YLR342W, strain FKS1 (second series), stronger effect = lower value 1.02 | S. cerevisiae deletion strains, locus YLR342W, strain FKS1, stronger effect = lower value 0.998 | S. cerevisiae deletion strains, locus YLR357W, strain rsc2, stronger effect = lower value 0.977 | S. cerevisiae deletion strains, locus YLR370C, strain arc18, stronger effect = lower value 0.991 | S. cerevisiae deletion strains, locus YLR371W, strain rom2, stronger effect = lower value 1.02 | S. cerevisiae deletion strains, locus YLR384C, strain iki3, stronger effect = lower value 0.998 | S. cerevisiae deletion strains, locus YLR418C, strain cdc73, stronger effect = lower value 1.02 | S. cerevisiae deletion strains, locus YML016C, strain PPZ1, stronger effect = lower value 1.04 | S. cerevisiae deletion strains, locus YML032C, strain rad52, stronger effect = lower value 1.03 | S. cerevisiae deletion strains, locus YML120C, strain ndi1, stronger effect = lower value 0.972 | S. cerevisiae deletion strains, locus YML124C, strain tub3, stronger effect = lower value 1.01 | S. cerevisiae deletion strains, locus YMR058W, strain fet3, stronger effect = lower value 0.981 | S. cerevisiae deletion strains, locus YMR078C, strain ctf18, stronger effect = lower value 1.01 | S. cerevisiae deletion strains, locus YMR125W, strain sto1, stronger effect = lower value 0.977 | S. cerevisiae deletion strains, locus YMR129W, stronger effect = lower value 0.989 | S. cerevisiae deletion strains, locus YMR205C, strain PFK2, stronger effect = lower value 1 | S. cerevisiae deletion strains, locus YMR223W, strain ubp8, stronger effect = lower value 1.01 | S. cerevisiae deletion strains, locus YMR231W, strain pep5, stronger effect = lower value 0.981 | S. cerevisiae deletion strains, locus YMR263W, strain SAP30, stronger effect = lower value 1.01 | S. cerevisiae deletion strains, locus YMR307W, strain GAS1, stronger effect = lower value 0.878 | S. cerevisiae deletion strains, locus YNL067W, strain RPL9B, stronger effect = lower value 1.01 | S. cerevisiae deletion strains, locus YNL071W, strain lat1, stronger effect = lower value 0.977 | S. cerevisiae deletion strains, locus YNL183C, strain NPR1, stronger effect = lower value 0.95 | S. cerevisiae deletion strains, locus YNL209W, strain ssb2, stronger effect = lower value 0.971 | S. cerevisiae deletion strains, locus YNL233W, strain BNI4, stronger effect = lower value 1.01 | S. cerevisiae deletion strains, locus YNL248C, strain rpa49, stronger effect = lower value 1 | S. cerevisiae deletion strains, locus YNL250W, strain rad50, stronger effect = lower value 1 | S. cerevisiae deletion strains, locus YNL271C, strain bni1, stronger effect = lower value 1.01 | S. cerevisiae deletion strains, locus YNL298W, strain CLA4, stronger effect = lower value 1.02 | S. cerevisiae deletion strains, locus YNL307C, strain MCK1, stronger effect = lower value 1.03 | S. cerevisiae deletion strains, locus YNL322C, strain KRE1 (second series), stronger effect = lower value 0.964 | S. cerevisiae deletion strains, locus YNR049C, strain mso1, stronger effect = lower value 0.981 | S. cerevisiae deletion strains, locus YNR052C, strain pop2, stronger effect = lower value 1.01 | S. cerevisiae deletion strains, locus YOL006C, strain TOP1, stronger effect = lower value 1 | S. cerevisiae deletion strains, locus YOL012C, strain htz1 1.35 | S. cerevisiae deletion strains, locus YOL147C, strain pex11, stronger effect = lower value 1.02 | S. cerevisiae deletion strains, locus YOR001W, strain rrp6, stronger effect = lower value 0.954 | S. cerevisiae deletion strains, locus YOR061W, strain CKA2, stronger effect = lower value 1 | S. cerevisiae deletion strains, locus YOR069W, strain VPS5, stronger effect = lower value 1.01 | S. cerevisiae deletion strains, locus YOR070C, strain gyp1, stronger effect = lower value 0.996 | S. cerevisiae deletion strains, locus YOR080W, strain dia2, stronger effect = lower value 0.981 | S. cerevisiae deletion strains, locus YOR083W, strain WHI5, stronger effect = lower value 0.966 | S. cerevisiae deletion strains, locus YOR106W, strain vam3, stronger effect = lower value 0.999 | S. cerevisiae deletion strains, locus YOR136W, strain idh2, stronger effect = lower value 1.01 | S. cerevisiae deletion strains, locus YOR144C, strain elg1, stronger effect = lower value 1.01 | S. cerevisiae deletion strains, locus YOR184W, strain ser1, stronger effect = lower value 1.03 | S. cerevisiae deletion strains, locus YOR231W, strain MKK1, stronger effect = lower value 0.996 | S. cerevisiae deletion strains, locus YOR265W, strain rbl2, stronger effect = lower value 0.997 | S. cerevisiae deletion strains, locus YOR270C, strain vph1, stronger effect = lower value 0.96 | S. cerevisiae deletion strains, locus YOR290C, strain snf2, stronger effect = lower value 0.993 | S. cerevisiae deletion strains, locus YOR316C, strain cot1, stronger effect = lower value 1 | S. cerevisiae deletion strains, locus YPL051W, strain arl3, stronger effect = lower value 1.01 | S. cerevisiae deletion strains, locus YPL078C, strain atp4, stronger effect = lower value 1.04 | S. cerevisiae deletion strains, locus YPL106C, strain sse1, stronger effect = lower value 0.976 | S. cerevisiae deletion strains, locus YPL240C, strain hsp82, stronger effect = lower value 0.983 | S. cerevisiae deletion strains, locus YPL256C, strain CLN2, stronger effect = lower value 0.984 | S. cerevisiae deletion strains, locus YPR119W, strain clb2, stronger effect = lower value 1.02 | S. cerevisiae deletion strains, locus YPR141C, strain kar3, stronger effect = lower value 1.02 | S. cerevisiae deletion strains, locus YPR163C, strain tif3, stronger effect = lower value 1.02 | S. cerevisiae deletion strains, locus YPR167C, strain met16, stronger effect = lower value 1.01 | S. cerevisiae deletion strains, strain wtn01, stronger effect = lower value 1.01 | S. cerevisiae strains, strain wild type, stronger effect = lower value 1.01
